Among all 1,400 compounds or so, fewer than 10 were called active. About 8% were inconclusive and are not listed. Calls follow the shape of the dose curve; as a rule, active = well fitted curve in the direction sought with a large enough effect; inconclusive = small, poorly fitted or top-dose-only effect, or another doubt; inactive = no such curve, though single readings can be large or run the other way. The list is a sample of the results.
biological target: Transient receptor potential cation channel subfamily V member 1 (Homo sapiens) (UniProt Q8NER1); experiment: qHTS Assay for Compounds that Act as Potentiators of the Vanilloid Receptor 1: Hit Validation; details: TRPV1-expressing cells, Fluo-8 calcium influx, capsaicin EC20; series mostly up to 42.1 µM; activity change, positive = potentiation: at the top concentration; as to activity change, positive = potentiation: % of control where 0% means no effect
Text: The transient receptor potential ion channel, family V, number 1, (TRPV1) is one of the most important molecular transducers of painful stimuli and a potential target for analgesic drug development. Although recent clinical trials with orthosteric antagonists have not produced a successful drug because of a hyperthermia side effect and their tendency to block thermal noxious pain, this ion channel is undeniably well placed in the pain pathway, and the idea of blocking pain signals before they enter the CNS is an excellent concept and of proven efficacy when TRPV1 agonists are used. We propose a new approach involving allosteric modulation to impose an activity-dependent constraint within the context of inflammation and tissue damage that would alter the responsiveness of the channel in a way that an orthosteric vanilloid antagonist cannot achieve. We believe that the allosteric modulator approach has not been explored for this target. The main goal of this proposal is to identify additional, new, potent allosteric modulators of TRPV1 that can be used to investigate TRPV1 function. Our recent report provides evidence of proof of concept, but the compounds are just at the edge of utility in terms of potency. […] The question of whether they can be used as analgesic agents is complex, but if suitable compounds are identified then testing for analgesic properties will be conducted. Compounds identified as agonists were re-tested in the primary screen for hit validation. NIH Chemical Genomics Center [NCGC] NIH Molecular Libraries Probe Centers Network [MLPCN] MLPCN Grant: MH089480 Assay Submitter (PI): Michael Iadarola, National Institute of Dental and Cranofacial Research
Upon TRPV1 activation in TRPV1 cells, the channel opens and extracellular cations flow through the channel into the cytosol. A calcium binding dye (Fluo-8) becomes fluorescent when bound to calcium. This dye is pre-loaded into cells and is used as a marker for calcium influx. The amount of accumulated calcium is precisely quantified using the FDSS kinetic reader and the calcium dye. For the HTS assay, freshly prepared cells are plated at a density of 2000/well in 3 ul medium in 1536-well plates and cultured overnight at 35.5C. Cells will be loaded with 1 ul of the homogeneous calcium dye (ABD Bioquest) at room temperature for 40 to 90 minutes. Plates will be loaded into the FDSS kinetic reader and a 1 sec / cycle for 10 second baseline signal will be measured. Compound library will then be added with a pintool at 23 nl and measured kinetically for 3 minutes. This portion of the read is considered the agonist portion of the screen. Following the 3 minutes of incubation, an on board pipettor will deliver 1 ul of capsaicin for a final concentration equal to the EC20. Signal will be measured kinetically for an additional 2 minutes. This portion of the read is considered the allosteric enhancer portion of the screen. The FDSS reader has a standard filter set capable of measuring calcium bound Fluo-8 (ex=480 and em=520 nm).
Potency is read from the fitted curve at half-maximal effect.

Chain of Transient receptor potential cation channel subfamily V member 1 (Homo sapiens) (Q8NER1 whole entry, looked up): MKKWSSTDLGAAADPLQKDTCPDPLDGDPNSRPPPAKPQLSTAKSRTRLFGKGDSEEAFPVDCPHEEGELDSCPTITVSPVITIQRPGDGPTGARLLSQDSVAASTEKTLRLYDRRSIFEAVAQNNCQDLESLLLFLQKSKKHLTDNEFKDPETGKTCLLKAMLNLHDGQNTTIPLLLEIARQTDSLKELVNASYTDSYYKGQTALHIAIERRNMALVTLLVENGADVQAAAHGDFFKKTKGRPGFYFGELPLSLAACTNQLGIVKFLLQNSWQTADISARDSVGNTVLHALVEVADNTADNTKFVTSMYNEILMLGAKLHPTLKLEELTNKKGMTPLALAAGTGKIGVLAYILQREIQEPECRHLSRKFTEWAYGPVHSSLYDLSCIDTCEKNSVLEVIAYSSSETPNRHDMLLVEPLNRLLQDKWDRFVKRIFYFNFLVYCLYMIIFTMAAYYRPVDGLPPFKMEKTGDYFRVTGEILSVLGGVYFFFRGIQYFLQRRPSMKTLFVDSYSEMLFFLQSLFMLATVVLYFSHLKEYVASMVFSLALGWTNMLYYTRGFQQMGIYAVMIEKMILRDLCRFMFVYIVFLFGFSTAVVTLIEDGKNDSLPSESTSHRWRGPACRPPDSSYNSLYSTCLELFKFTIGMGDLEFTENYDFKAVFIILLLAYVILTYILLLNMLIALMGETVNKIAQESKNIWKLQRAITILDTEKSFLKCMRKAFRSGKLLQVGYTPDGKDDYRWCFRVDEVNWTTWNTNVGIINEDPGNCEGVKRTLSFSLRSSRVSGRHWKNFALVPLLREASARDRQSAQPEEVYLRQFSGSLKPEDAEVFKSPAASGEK

| SMILES | activity change, positive = potentiation | Potency |
| --- | --- | --- |
| CCc1ccc(/C=C2/SC(N3CCOCC3)=NC2=O)cc1 | -37.3% (inactive) |  |
| COc1ccc(N=Nc2c(C)[nH][nH]c2=O)cc1 | 0.545% (inactive) |  |
| O=C(/C=C/c1cccc2ccccc12)N1CCOCC1 | -31.4% (inactive) |  |
| CCN1C(=O)[C@@H]2[C@@H](c3ccc(-c4ccc(F)cc4)cc3)N3CCCC[C@@]3(C(=O)OC)[C@@H]2C1=O | -8.18% (inactive) |  |
| Cc1cc(NS(=O)(=O)c2ccc(NC(=O)COc3ccc(Cl)cc3)cc2)no1 | -10.6% (inactive) |  |
| COc1cccc(/C=C/C(=O)Nc2cccc(C(C)=O)c2)c1OC | -16.5% (inactive) |  |
| COc1ccccc1-c1cc2ccccc2[nH]1 | -5.83% (inactive) |  |
| C=CCOc1c(Br)cc(CNc2ccc3[nH]c(=O)[nH]c3c2)cc1OCC | -25.8% (inactive) |  |
| Cc1ccc(NCc2n[nH]c(=S)n2-c2ccccc2)c(C)c1 | 9.07% (inactive) |  |
| Cc1ncsc1CCC(=O)N1CCCC(Nc2ccc(C(C)C)cc2)C1 (stereo not drawn) | -39.8% (inactive) |  |
| COc1ccc([C@@H]2CC=C(C(=O)O)[C@H](c3cccc(Cl)c3)N2S(=O)(=O)c2ccc(Cl)cc2)cc1 | -6.72% (inactive) |  |
| CC(=O)NCC(=O)N(Cc1ccco1)C1(C(=O)NC2CCCC2)CCCCC1 | 2.18% (inactive) |  |
| COc1ccc(OC)c(NC(=O)CCN2C(=O)c3ccccc3C2=O)c1 | 4.29% (inactive) |  |
| COc1ccc(S(=O)(=O)N2CCCC2)cc1C(=O)O | -4.69% (inactive) |  |
| CCOC(=O)/C=C1\CN(CCC(C)C)S(=O)(=O)c2ccccc21 | -8.51% (inactive) |  |
| COc1ccc(C(=O)NC(CC(C)C)C(=O)O)cc1OC (stereo not drawn) | 3.51% (inactive) |  |
| Cc1c(=O)n(OCc2ccccc2F)c2ccccc2[n+]1[O-] | 0.445% (inactive) |  |
| Cn1cccc1C(=O)NC(=O)COC(=O)c1cc([N+](=O)[O-])ccc1Cl | 8.04% (inactive) |  |
| O=C(CSc1nnc(Cc2ccccc2)o1)NC1CC2CCC1C2 (stereo not drawn) | 6.43% (inactive) |  |
| Cc1nnc(SCC(=O)N(C)CC(=O)Nc2ccc(F)cc2)n1Cc1ccccc1 | -5.01% (inactive) |  |
| CC(=O)c1ccc(Nc2ncnc3c2oc2ccccc23)cc1 | -38.7% (inactive) |  |
| COc1ccc(NC(=O)c2ccc(Br)c(S(=O)(=O)N3CCOCC3)c2)cc1 | -24.8% (inactive) |  |
| CC(C)(C)c1ccc(/C=C/C(=O)Nc2ccncc2)cc1 | -38.6% (inactive) |  |
| Cc1ccc(/C=C2\CCC3=C2OC(N)=C(C#N)C3c2ccc(C)cc2)cc1 (stereo not drawn) |  | 8.05 µM (active) |
| CCN(CC(=O)Nc1ccccc1OC)CC(=O)Nc1sccc1C#N | 5.9% (inactive) |  |
| O=C(O)c1ccc(Br)cn1 | -5.55% (inactive) |  |
| COc1cc(OC)c(NC(=O)CCc2nc(-c3ccc(C)cc3)no2)cc1Cl | -4.21% (inactive) |  |

| SMILES | activity change, positive = potentiation | Potency |
| --- | --- | --- |
| O=C(Nc1ccccc1)Nc1nnc(SCc2ccc(Cl)cc2)s1 | 13.8% (inactive) |  |
| COc1ccc(Cc2c(N)nc(C)nc2N)cc1 | -6.3% (inactive) |  |
| Cc1cnc(NC(=O)c2cc3c(s2)CCCC3)s1 | -38.8% (inactive) |  |
| O=C(O)c1coc2ccccc12 | -8.38% (inactive) |  |
| CCc1cccc(C)c1NC(=S)N(CCCN1CCN(C)CC1)Cc1cccs1 | -8.28% (inactive) |  |
| CCc1ccc(OCCCC(=O)NCc2ccccc2)cc1 | -4.09% (inactive) |  |
| CC(C)c1ccc(OCC(=O)Nc2ccncc2)cc1 | -38.4% (inactive) |  |
| CCNC(=O)NC(=O)C(C)OC(=O)c1cccn1C (stereo not drawn) | -7.78% (inactive) |  |
| O=C1c2ccc(Oc3ccc([N+](=O)[O-])cc3)cc2C(=O)N1CCCO | -2.6% (inactive) |  |
| N=C1/C(=C\c2ccc(-c3ccc(C(=O)O)cc3)o2)C(=O)N=C2SC=C(c3ccccc3)N12 | 24.5% (inactive) |  |
| COc1ccc(-[n+]2c(C)cc(/C=C3\Sc4ccccc4N3C)cc2C)cc1 |  | 5.7 µM (active) |
| CC(C)NC(=O)COC(=O)c1ccc(O)cc1 | -9.92% (inactive) |  |
| Cc1ccc(NC(=O)CCn2nc(C)cc2C)cc1 | -6.67% (inactive) |  |
| CC(=O)c1cccc(Nc2nc(-c3ccccc3)nc3ccccc23)c1 | -6.61% (inactive) |  |
| CC(=O)c1cc(-c2ccc(F)cc2)n(CCC(=O)Nc2cccnc2)c1C | -38.3% (inactive) |  |
| N#Cc1ccccc1N1CCN(C(=O)c2ccc(NC(=O)c3ccc(Br)o3)cc2)CC1 | -2.51% (inactive) |  |
| CC(=O)N1CCN(c2ccc(NC(=O)C(c3ccccc3)c3ccccc3)cc2)CC1 | -5.18% (inactive) |  |
| COc1ccc(C(C#N)c2cnccn2)cc1OC (stereo not drawn) | 4.57% (inactive) |  |
| Cn1c(=O)c2c(-c3ccccc3F)c3c(nc2n(C)c1=O)-c1ccccc1C3O (stereo not drawn) | -24.5% (inactive) |  |
| CCc1ccccc1NC(=O)CCC(=O)c1cccs1 | 0.167% (inactive) |  |
| Cc1ccc(OCC(=O)c2c[nH]c3ccccc23)c([N+](=O)[O-])n1 | -9.4% (inactive) |  |
| Cc1cc(C)cc(Oc2nc3ccccn3c(=O)c2/C=C(\C#N)C(=O)NC2CCS(=O)(=O)C2)c1 (stereo not drawn) | -10.1% (inactive) |  |
| CCC(=O)Nc1cccc(NC(=O)c2ccc3c(c2)OCCO3)c1 | -9.67% (inactive) |  |
| CC(C)(C)C(=O)NNC(=O)c1ccc(Oc2cc(Cl)cc(Cl)c2)o1 | 0.968% (inactive) |  |
| O=C(Cc1cccs1)Nc1cccc(-c2ccc3nncn3n2)c1 | 6.87% (inactive) |  |
| CN1CCN(S(=O)(=O)c2ccc(NC(=O)c3ccc(F)cc3)cc2)CC1 | -2.3% (inactive) |  |
